Experimental data: PubChem BioAssay (Tox21)
Records with an inconclusive call do not appear. Unmarked numbers belong to inactive results. The source made the active and inactive calls. Calls follow the shape of the dose curve; as a rule, active = well fitted cell-killing curve with a large enough effect in the repeat runs; inconclusive = weak or mixed curves, or effect the other way; inactive = flat fitted curve, though single readings scatter.

Assay: qHTS RealTime-Glo MT Cell Viability Assay in HEK293 cells - 24 hour (AID 1224886); also: top concentration of the series differs between compounds; nearly all actives have a fitted effect of over 50% in size
Conditions: RealTime-Glo luminescence; series mostly up to 76.8 µM; activity change, negative = cytotoxicity: at the top concentration
Source text: National Center for Advancing Translational Sciences [NCATS]
NIH Chemical Genomics Center [NCGC]
U.S. Environmental Protection Agency [EPA]
National Institutes of Environmental Health Sciences [NIEHS]
National Toxicology Program [NTP]
U.S. Food and Drug Administration [FDA]
Measure of cell viability is critical in the cell-base assay. Analysis of cell viability is necessary for the characterization of cell responses to cytotoxic drugs and environmental stress. A RealTime-Glo MT Cell Viability Assay to monitor cell viability in real time of continues cell culture during 40 hours of compound treatment was used to screen Tox21 10K library compounds in Hek293 cells. The RealTime-Glo MT Cell Viability Assay is a nonlytic, homogeneous, bioluminescent method to measure cell viability in real time using a simple, plate-based method. The assay involves adding NanoLuc luciferase and a cell-permeant prosubstrate to cells in culture. Viable cells reduce the proprietary prosubstrate to generate a substrate for NanoLuc luciferase. This substrate diffuses from cells into the surrounding culture medium, where it is rapidly used by the NanoLuc Enzyme to produce a luminescent signal. The signal correlates with the number of viable cells, making the assay well suited for cytotoxicity studies.
Tox21 Assay Protocol Summary:
The mixture of Hek293 cell suspension and reagents were dispensed at 600cells/6 ul/well in 1536-well tissue culture treated black solid bottom plates using a Multidrop dispenser. After the assay plates were incubated at a 37 C/5% CO2 incubator for 5 hours, 23 nL of compounds dissolved in DMSO, positive and negative controls was transferred to the assay plate by a pintool work station. The plates were incubated at 37 C for 40 hours. The luminescence intensity were measured at 0h, 8h, 16h, 24h, 32h and 40h time points using ViewLux plate reader during compound treatment.
% is scaled to controls: 0 for no effect and ±100 for the full control effect.

| Structure (SMILES) | activity change, negative = cytotoxicity | Potency |
| --- | --- | --- |
| C[N+](C)(C)CC(O)CC(=O)[O-] (stereo not given) | -7.31% [at 35.3 µM] |  |
| CO[C@]12C[C@@H](COC(=O)c3cncc(Br)c3)CN(C)[C@@H]1Cc1cn(C)c3cccc2c13 | -18.8% [at 35.3 µM] |  |
| N#Cc1ccc(C2CCCc3cncn32)cc1 (stereo not given) | 5.1% [at 35.3 µM] |  |
| Cc1[nH]c(=O)c(C#N)cc1-c1ccc2nccn2c1 | 5.35% [at 35.3 µM] |  |
| CCCCNC(=O)NCCCC | 4.5% |  |
| OC[C@]1(O)OC[C@@H](O)[C@H](O)[C@@H]1O |  | inactive |
| O=C1OC(=O)C2CCCCC12 (stereo not given) | 1.71% |  |
| CCOC(=O)Nc1ccc(NCc2ccc(F)cc2)nc1N | -1.78% [at 35.3 µM] |  |
| CN(C)CCCSc1ccccc1NC(=O)/C=C/c1ccccc1 | -19.4% [at 35.3 µM] |  |
| CN1CCC(=C2c3ccccc3CC(=O)c3sccc32)CC1 | -22% [at 35.3 µM] |  |
| C=COCC1CCC(CO)CC1 (stereo not given) | 9.39% |  |
| CC(=O)Nc1ccc(S(N)(=O)=O)cc1 | 8.69% |  |
| CCc1ccc(O)c(OC)c1 | 8.88% |  |
| CN1CCN(c2cc3c(cc2F)c(=O)c(C(=O)O)cn3-c2ccc(F)cc2)CC1 | 0.124% [at 35.3 µM] |  |
| CCOC(=O)CC(C)=O | 12.2% |  |
| N[C@@H](C(=O)N[C@@H]1C(=O)N2C(C(=O)O)=C(Cl)CS[C@H]12)c1ccccc1 | 7.93% [at 6.97 µM] |  |
| CCCCCCOC(=O)CCCCC(=O)OCCCCCC | 8.07% |  |
| O=C1CCCN1C1CCCCC1 | 3.46% |  |
| CCCCC/C=C\CCC=O | 6.78% |  |
| O=C(O)CCCc1ccccc1 | -4.74% [at 35.3 µM] |  |

| Structure (SMILES) | activity change, negative = cytotoxicity | Potency |
| --- | --- | --- |
| NC(=O)c1ccc(N)cc1 | -2.01% |  |
| N[C@H]1CN(c2c(F)cc3c(=O)c(C(=O)O)cn(C4C[C@H]4F)c3c2Cl)CC12CC2 (stereo not given in full) | -1.46% [at 35.3 µM] |  |
| CCCCCCCCCCCCCCCCC | 4.13% |  |
| O=C1CCCC(=O)C1 | 7.06% |  |
| CCOC(=O)[C@H](CCc1ccccc1)N[C@@H](C)C(=O)N1[C@H](C(=O)O)C[C@@H]2CCC[C@@H]21 | 7.46% [at 35.3 µM] |  |
| CC(C(=O)O)c1ccc(CC2CCCC2=O)cc1 (stereo not given) | 0.573% [at 35.3 µM] |  |
| CN(C)CCCNCCCN(C)C | 3.68% |  |
| COc1ccc2c(c1)c(CC(=O)OCC(=O)O)c(C)n2C(=O)c1ccc(Cl)cc1 | 7.5% [at 35.3 µM] |  |
| CCCC(=O)O[C@]1(C(=O)CO)CC[C@H]2[C@@H]3CCC4=CC(=O)CC[C@]4(C)[C@H]3[C@@H](O)C[C@@]21C | 0.525% [at 35.3 µM] |  |
| CCCCCSCCCCC | 0.335% |  |
| CCn1nc(C(=O)O)c(=O)c2cc3c(cc21)OCO3 | 5.7% [at 35.3 µM] |  |
| O=C1CC2CC1C1CCCC21 (stereo not given) | -1.69% |  |
| CCN(CC)CCOCCOC(=O)C1(c2ccccc2)CCCC1 | -6.9% [at 35.3 µM] |  |
| NS(=O)(=O)c1cc2c(cc1Cl)NC(C1CC3C=CC1C3)NS2(=O)=O (stereo not given) | 15.6% [at 35.3 µM] |  |
| Nc1ccc(S(=O)(=O)Nc2ccnn2-c2ccccc2)cc1 | 7.4% [at 15.8 µM] |  |
| COCCCOCCCOC | 1.44% |  |
| COc1ccccc1OCC(O)CN1CCN(CC(=O)Nc2c(C)cccc2C)CC1 (stereo not given) | -13.4% [at 35.3 µM] |  |
| CS(=O)(=O)O | 1.2% |  |
| CCCCC(CC)COC(=O)c1ccccc1O (stereo not given) | -0.583% [at 35.3 µM] |  |
| Cc1c(O)cccc1O | 7.8% |  |
